Several values for one entry are separate records, joined by “and”; a condition that tells them apart may be missing. Equal values may be shown once. Records with an inconclusive call do not appear. The source holds several records for some structures; these can differ, active in one and inactive in another. Activity calls are given as the source filed them. Rule for the calls, unless noted: active = hit-call score of the fitted dose curve at least 0.9, where 1 is the maximum; inactive = score below 0.9.
Columns and labels:
[1] = target: Ratio of Nucleoli Translocation and Cytoplasm, AR (gene 367) (UniProt P10275); test: UPITT_HCI_U2OS_AR_TIF2_Nucleoli_Cytoplasm_Ratio_Agonist: University of Pittsburgh U2OS Androgen Receptor-Transcriptional Intermediary Factor 2 (AR-TIF2) Agonism High Content Imaging Assay for Ratio of Nucleoli Translocation and Cytoplasm (AID 2284000; active = hit-call score of the fitted dose curve at least 0.9, where 1 is the maximum;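 note: hits raise the red nucleolar to cytoplasm ratio above vehicle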)
Sequence of Ratio of Nucleoli Translocation and Cytoplasm, AR (gene 367) (P10275 whole entry, looked up): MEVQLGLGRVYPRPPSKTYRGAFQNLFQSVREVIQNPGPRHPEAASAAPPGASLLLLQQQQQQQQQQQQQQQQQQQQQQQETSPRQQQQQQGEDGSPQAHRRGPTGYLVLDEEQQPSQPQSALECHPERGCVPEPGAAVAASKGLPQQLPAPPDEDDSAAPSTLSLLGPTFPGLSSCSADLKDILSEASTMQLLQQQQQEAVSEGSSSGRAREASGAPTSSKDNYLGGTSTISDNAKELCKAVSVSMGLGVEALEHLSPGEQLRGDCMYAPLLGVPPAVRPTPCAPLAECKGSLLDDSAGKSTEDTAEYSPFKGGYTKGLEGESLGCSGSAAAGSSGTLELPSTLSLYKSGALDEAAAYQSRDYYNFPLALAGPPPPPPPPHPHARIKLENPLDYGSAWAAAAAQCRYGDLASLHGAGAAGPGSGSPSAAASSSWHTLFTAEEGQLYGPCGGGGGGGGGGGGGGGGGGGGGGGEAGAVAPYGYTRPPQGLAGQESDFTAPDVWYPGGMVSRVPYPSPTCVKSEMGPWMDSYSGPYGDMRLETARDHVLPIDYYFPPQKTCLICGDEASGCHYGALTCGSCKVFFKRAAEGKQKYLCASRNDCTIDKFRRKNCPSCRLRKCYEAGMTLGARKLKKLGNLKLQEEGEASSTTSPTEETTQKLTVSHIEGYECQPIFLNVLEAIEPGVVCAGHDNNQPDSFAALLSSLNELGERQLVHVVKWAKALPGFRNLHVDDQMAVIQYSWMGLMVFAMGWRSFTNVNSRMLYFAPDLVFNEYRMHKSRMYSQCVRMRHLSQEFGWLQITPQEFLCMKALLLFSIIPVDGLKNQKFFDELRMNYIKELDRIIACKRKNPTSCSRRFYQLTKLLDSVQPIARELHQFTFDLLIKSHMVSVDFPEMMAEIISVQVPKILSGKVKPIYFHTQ
Method in brief: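 Human osteosarcoma U2OS line, AR-RFP plus TIF2-GFP; compounds 0.195–50 uM final, 0.5% DMSO. Readout: nucleolar/cytoplasmic RFP ratio by HCI, positive direction vs DMSO baseline.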

[2] = CCTE_Shafer_MEA_acute_spike_number: CCTE's Neural Acute Assay for Total Number of Spikes, Shafer Lab (AID 2284008);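 for AC50: curve fitted for decrease in spike count so AC50 reflects inhibitors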
Method in brief: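 Rat cortical cultures, DIV 13/15, 37 C. 40 min baseline rec, cpd 0.03-40 uM, 40 min post-dose rec. Band-pass 300-5000 Hz, spike threshold 8x rms; % change in spike count per well, DMSO neg ctrl, loss-of-signal fit.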

[3] = CCTE_Shafer_MEA_acute_firing_rate_mean: CCTE's Neural Acute Assay for Mean Firing Rate, Shafer Lab (AID 2284009);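 note: analyzed for loss of signal so actives lower firing rate relative to DMSO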
Method in brief: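 Rat cortical neuron cultures matured to DIV 13 or 15, equilibrated 20 min at 37 C, then recorded 40 min for baseline. Compound (0.03-40 uM) added and a further 40 min recorded; percent change in mean firing rate calculated per well.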

[4] = CCTE_Harrill_HTTr_Viability_MCF7: CCTE's 6-hour Cell Viability Assessment for the High-Throughput Transcriptomics (HTTr) Platform, in MCF-7 cells cultured in DMEM + 10% fetal bovine serum, Harrill Lab (AID 2284010)
Method in brief: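 Eight-point concentration series, six-hour exposure. Propidium iodide exclusion imaged to assess membrane integrity as a cytotoxicity readout; bidirectional fitting was done with DMSO as negative control and activity baseline.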

[5] = CCTE_Harrill_HTTr_Apoptosis_MCF7: CCTE's 6-hour Apoptosis Assessment for the High-Throughput Transcriptomics (HTTr) Platform, in MCF-7 cells cultured in DMEM + 10% fetal bovine serum, Harrill Lab (AID 2284011)
Method in brief: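 Read-out: CellEvent Caspase 3/7 Green signal by high content imaging, gain-of-signal indicating apoptosis. MCF-7 cells, DMEM + 10% FBS, eight-point dilution series, 6 h exposure. Curves fitted bidirectionally relative to DMSO negative control.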

[6] = CCTE_Shafer_MEA_acute_burst_number: CCTE's Neural Acute Assay for Single-Electrode Bursts, Shafer Lab (AID 2284013)
Method in brief: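 Percent change in single-electrode burst number per well, from 40-min recordings taken before and after adding compound (0.03-40 uM) to primary rat cortical neurons on MEA plates at DIV 13 or 15, 37 C.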

[7] = CCTE_Shafer_MEA_acute_burst_duration_mean: CCTE's Neural Acute Assay for Mean Burst Duration, Shafer Lab (AID 2284014);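 note: hits are decreases in mean burst duration relative to DMSO controls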
Method in brief: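 Rat cortical cultures, DIV 13/15; 40 min baseline, then 40 min with compound (0.03-40 uM), 37 C. Spikes: 300-5000 Hz band-pass, 8x rms threshold. Read-out: % change in mean single-electrode burst duration, DMSO-referenced, loss direction.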

[8] = CCTE_Shafer_MEA_acute_per_burst_spike_number_mean: CCTE's Neural Acute Assay for Average Number of Spikes Per Burst, Shafer Lab (AID 2284015);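 note: hits are decreases in mean spikes per burst versus baseline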
Method in brief: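 Primary rat cortical neurons on 48-well MEA plates, treated on DIV 13 or 15 at 0.03-40 uM. Spontaneous activity recorded 40 min before and 40 min after compound at 37 C; percent change in mean spikes per single-electrode burst per well, fitted in the loss direction versus DMSO.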

[9] = CCTE_Shafer_MEA_acute_interburst_interval_mean: CCTE's Neural Acute Assay for Mean Interburst Interval, Shafer Lab (AID 2284016);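 note: percent change of mean interburst interval versus each well's own pre-dose baseline; curves fitted for decrease in interburst interval relative to DMSO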
Method in brief: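 Primary rat cortical neurons on 16-electrode MEA wells were recorded 40 min at baseline on DIV 13 or 15, then 40 min after compound (0.03-40 uM), at 37 C. Value is percent change in mean interburst interval per well, DMSO as negative control.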

[10] = CCTE_Shafer_MEA_acute_burst_percentage_mean: CCTE's Neural Acute Assay for Percentage of Spikes in a Burst, Shafer Lab (AID 2284017);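 for AC50: curve fitted for loss of signal so potency reflects decreased burst percentage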
Method in brief: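 Primary rat cortical neurons on 16-electrode MEA wells; 40 min baseline recorded at DIV 13 or 15, then 40 min after compound (0.03-40 uM) at 37 C. Well-mean fraction of spikes in single-electrode bursts; percent change from baseline, DMSO as negative control.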

[11] = CCTE_Shafer_MEA_acute_burst_percentage_std: CCTE's Neural Acute Assay for Standard Deviation of Burst Percentage, Shafer Lab (AID 2284018);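 note: fitted in the negative direction so actives lower burst percentage SD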
Method in brief: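 Rat primary cortical neurons on 48-well MEAs, DIV 13 or 15, 37 C. 40-min baseline then 40-min recording with compound (0.03-40 uM); well-level SD of per-electrode burst spike percentage, expressed as percent change from baseline.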

[12] = CCTE_Shafer_MEA_acute_per_network_burst_electrodes_number_mean: CCTE's Neural Acute Assay for Mean Number of Electrodes in a Network Burst, Shafer Lab (AID 2284021);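 note: curves fitted for decreases only so hits reduce electrodes per burst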
Method in brief: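 Readout: % change in mean electrodes active per network burst, post- vs pre-treatment, each well. Spikes detected at 8x rms noise after 300-5000 Hz band-pass; rat cortical cultures, DIV 13/15, compounds 0.03-40 uM, DMSO baseline.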

[13] = CCTE_Shafer_MEA_acute_cross_correlation_area: CCTE's Neural Acute Assay for Area of Cross Correlation, Shafer Lab (AID 2284024);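 note: area under pooled inter-electrode spike cross-correlation near zero lag as percent change from own baseline; curves fitted for loss of cross-correlation area so actives lower synchrony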
Method in brief: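 Rat cortical cultures, DIV 13/15, MEA; spikes detected at 8x rms noise (300-5000 Hz band-pass). Compound 0.03-40 uM, ≥3 wells each. Readout: % change in pooled inter-electrode cross-correlation area vs own baseline; DMSO negative control.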

[14] = CCTE_Shafer_MEA_acute_synchrony_index: CCTE's Neural Acute Assay for Synchrony, Shafer Lab (AID 2284027);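 note: network synchrony index of spontaneous spiking in primary rat cortical neurons on MEAs; fitted for loss of signal so actives lower synchrony relative to DMSO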
Method in brief: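 Acute exposure of rat primary cortical neurons (DIV 13 or 15) at 0.03-40 uM. Synchrony index, 40 min before vs after, as % change relative to DMSO control.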

[15] = target: Estrogen receptor (Homo sapiens) (UniProt P03372); test: CCTE_Deisenroth_AIME_384WELL_LUC_Active: CCTE's 384-well Estrogen Receptor Transactivation Assay with AIME metabolic competence (ERTA luciferase; metabolism positive), Deisenroth Lab (AID 2284030; active = hit-call score of the fitted dose curve at least 0.9, where 1 is the maximum)
Sequence of Estrogen receptor (Homo sapiens) (P03372 whole entry, looked up): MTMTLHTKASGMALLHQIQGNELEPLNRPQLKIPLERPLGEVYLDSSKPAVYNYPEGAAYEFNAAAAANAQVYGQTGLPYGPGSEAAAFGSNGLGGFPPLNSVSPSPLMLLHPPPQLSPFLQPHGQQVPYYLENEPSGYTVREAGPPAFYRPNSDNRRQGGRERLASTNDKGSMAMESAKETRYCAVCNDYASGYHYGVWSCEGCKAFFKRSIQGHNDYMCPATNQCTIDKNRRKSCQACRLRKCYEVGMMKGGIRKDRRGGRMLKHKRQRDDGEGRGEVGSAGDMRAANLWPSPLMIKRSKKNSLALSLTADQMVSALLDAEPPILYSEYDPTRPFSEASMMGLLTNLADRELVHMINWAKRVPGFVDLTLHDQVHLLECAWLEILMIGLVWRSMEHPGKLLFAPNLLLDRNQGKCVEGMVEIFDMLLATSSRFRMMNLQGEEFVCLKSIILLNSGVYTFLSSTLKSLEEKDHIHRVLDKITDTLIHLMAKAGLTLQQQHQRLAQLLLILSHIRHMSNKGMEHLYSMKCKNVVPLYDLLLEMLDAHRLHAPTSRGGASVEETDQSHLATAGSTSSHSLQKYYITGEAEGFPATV
Method in brief: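 Readout: bioluminescent luciferase induction in VM7Luc4E2 cells 24 hour after receiving medium from a 2 h rat hepatic S9 (induced, alginate microsphere) metabolism step. Concentrations 0.002 - 200 uM; activity scaled to 17beta-estradiol positive control.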

[16] = CCTE_Simmons_MITO_basal_resp_rate: CCTE's HepG2 Seahorse XF Respirometric Screening Assay at Basal Respiratory State, Simmons Lab (AID 2284001); details: actives raise or lower the signal
Method in brief: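 Basal-phase OCR of HepG2 cells on a Seahorse XF96, analysed by bidirectional fit relative to DMSO vehicle; chemicals at 7 concentrations, 125 nM–100 uM final; three biological replicates; fenpyroximate and 2,4-dinitrophenol positive controls.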

[17] = CCTE_Simmons_MITO_max_resp_rate: CCTE's HepG2 Seahorse XF Respirometric Screening Assay at Maximal Respiratory State [uncoupled], Simmons Lab (AID 2284002); details: actives raise or lower the signal
Method in brief: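 HepG2, Seahorse XF96, maximal OCR post-FCCP. Cpd 125 nM–100 uM final (7 conc), n=3 biological. Kinetic reads every 6 min (3 min mix/3 min measure) over 72 min; fit bidirectional vs DMSO.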

[18] = CCTE_Simmons_MITO_inhib_resp_rate: CCTE's HepG2 Seahorse XF Respirometric Screening Assay at Inhibited Respiratory State [full ETC block], Simmons Lab (AID 2284006); details: actives raise or lower the signal
Method in brief: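 Test chemicals at seven final concentrations (125 nM–100 uM) in three biological replicates, with DMSO as vehicle. HepG2 oxygen consumption was then tracked on a Seahorse XF96 for 72 min through FCCP and rotenone/antimycin A phases, with the inhibited-phase rate as the endpoint.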

[19] = CCTE_Simmons_MITO_viability: CellTiter-Glo Viability Assessment for CCTE's HepG2 Seahorse XF Respirometric Screening Assay [post-hoc], Simmons Lab (AID 2284007; active = hit-call score of the fitted dose curve at least 0.9, where 1 is the maximum;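 for AC50: cells exposed to chemical for 90 min before the ATP read; actives lower ATP signal relative to DMSO baseline meaning reduced viability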)
Method in brief: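 Post-hoc viability check on the HepG2 respirometry plates: luciferase-based ATP signal measured once, after 90 min compound exposure spanning 125 nM–100 uM final. Activity was referenced to DMSO as baseline.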

[20] = CCTE_Harrill_HTTr_CellCount_MCF7: CCTE's Cell Proliferation Assessment for the High-Throughput Transcriptomics (HTTr) Platform, Harrill Lab (AID 2284012; active = hit-call score of the fitted dose curve at least 0.9, where 1 is the maximum;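 note: count of Hoechst-stained nuclei per well by high-content imaging in MCF-7 cells; cells exposed to compound for six hours; intended direction is loss of nuclei count meaning fewer cells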)
Method in brief: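 For this full-screen endpoint, MCF-7 cultures received eight compound dilutions for six hours. Well nuclei counts from Hoechst imaging were analyzed relative to DMSO.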

Measured: AC50

CCCN(CCC)c1c([N+](=O)[O-])cc(C(F)(F)F)cc1[N+](=O)[O-]
active: [2] 8.55 µM | [9] 4.23 µM | [10] 5.5 µM | [11] 20 µM | [12] 8.36 µM
inactive: [1] | [3] | [4] | [5] | [6] | [7] | [8] | [13] | [14] | [15]

CCOC1Oc2ccc(OS(C)(=O)=O)cc2C1(C)C (configuration not stated)
active: [16] 33.5 µM | [17] 35.3 µM | [18] 33.9 µM
inactive: [1] | [19] | [4] | [5]

CC[C@H](C)[C@H]1O[C@]2(C=C[C@@H]1C)C[C@@H]1C[C@@H](C/C=C(\C)[C@@H](O[C@H]3C[C@H](OC)[C@@H](O[C@H]4C[C@H](OC)[C@@H](O)[C@H](C)O4)[C@H](C)O3)[C@@H](C)/C=C/C=C3\CO[C@@H]4[C@H](O)C(C)=C[C@@H](C(=O)O1)[C@]34O)O2 (tested in a mixture with another compound)
active: [16] 24.7 µM | [17] 18 µM | [2] 0.0048 µM | [3] 0.00477 µM | [6] 0.00721 µM | [7] 0.0208 µM | [8] 0.00576 µM | [10] 0.0165 µM | [11] 0.0752 µM | [12] 0.05 µM | [13] 0.00277 µM | [14] 0.165 µM
inactive: [18] | [4] | [5] | [20] | [9]

C#CCN1C(=O)COc2cc(F)c(N3C(=O)C4=C(CCCC4)C3=O)cc21
active: [16] 64.9 µM | [17] 53.1 µM
inactive: [1] | [18] | [19] | [4] | [5]

COP(=S)(OC)Oc1ccc([N+](=O)[O-])cc1
inactive: [16] | [17] | [18] | [19] | [4] | [5] | [20]

CCC(C)(NC(=O)c1cc(Cl)c(C)c(Cl)c1)C(=O)CCl (configuration not stated)
inactive: [16] | [17] | [18] | [4] | [5] | [20]

O=C(O)COc1ccc(Cl)cc1Cl
inactive: [16] | [17] | [18] | [4] | [5] | [20]

CC1(c2ccc(Oc3ccccc3)cc2)OC(=O)N(Nc2ccccc2)C1=O (configuration not stated)
inactive: [18] | [19] | [4] | [5]
active: [16] 4.7 µM | [17] 3.04 µM

CCCN(CCOc1c(Cl)cc(Cl)cc1Cl)C(=O)n1ccnc1
inactive: [18] | [4] | [5] | [20] | [9] | [11] | [12] | [13] | [14]
active: [16] 11.2 µM | [17] 18 µM | [19] 13.6 µM | [2] 1.26 µM | [3] 1.24 µM | [6] 1.56 µM | [7] 29.5 µM | [8] 33.1 µM | [10] 34.6 µM

O=[N+]([O-])c1c(Cl)c(Cl)c(Cl)c(Cl)c1Cl
inactive: [1] | [4] | [5] | [20]

Oc1cc(Cl)ccc1Oc1ccc(Cl)cc1Cl
active: [16] 21 µM | [17] 19.3 µM | [2] 1.89 µM | [3] 1.89 µM | [6] 1.29 µM | [9] 1.2 µM | [10] 12.7 µM | [14] 5 µM
inactive: [16] | [18] | [19] | [4] | [5] | [20] | [7] | [8] | [11] | [12] | [13]

CC(C)N(C(=O)COc1nnc(C(F)(F)F)s1)c1ccc(F)cc1
inactive: [3] | [4] | [5] | [6] | [7] | [8] | [9] | [11] | [12] | [13] | [14] | [15]
active: [2] 5.77 µM and 2.11 µM | [3] 5.77 µM | [8] 1.36 µM | [9] 31.9 µM | [10] 30.6 µM and 15 µM | [11] 3.55 µM | [14] 15 µM

CCC(C)(C)C(=O)OC1=C(c2ccc(Cl)cc2Cl)C(=O)OC12CCCCC2
inactive: [1] | [2] | [3] | [4] | [5] | [20] | [6] | [7] | [8] | [9] | [10] | [11] | [12] | [13] | [14]
active: [7] 25.9 µM | [8] 20 µM | [10] 3.59 µM | [13] 20 µM | [14] 5.2 µM

CC(C)(C)C(O)/C(=C\c1ccc(Cl)cc1Cl)n1cncn1 (configuration not stated)
inactive: [18] | [19] | [4] | [5] | [20]
active: [16] 15.8 µM | [17] 21.1 µM

O=C(O)CCCOc1ccc(Cl)cc1Cl
inactive: [1] | [17] | [18] | [2] | [3] | [4] | [5] | [6] | [7] | [8] | [9] | [10] | [11] | [12] | [13] | [14]
active: [16] 32.5 µM

CCOCN(C(=O)CCl)c1c(C)cccc1CC
inactive: [16] | [17] | [18] | [19] | [4] | [5] | [20]
